Source: PubChem BioAssay (National Center for Advancing Translational Sciences (NCATS))
Mito fusion yeast: blocks mitochondrial division or promotes mitochondrial fusion. Potency, µM (series often up to 46.1 µM), without a hit: at the highest dose growth rescue (activation), usual class: activators. AID 485298. S. cerevisiae fusion-defective mutant growth rescue, CellTiterGlo 48 h. 320,000 compounds, 0.23% hits; further: potency means the concentration at half of the fitted maximal effect; % of control where 0% means no effect; nearly all actives have a fitted effect of over 45% in size
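Read-out: ATP-based luminescence (CellTiterGlo, 10 min ambient) reporting growth of fusion-defective ts yeast after 48 hours at 37C on glycerol/ethanol YPEG medium in the presence of compound.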
Akt phos inh: Akt phosphorylation inhibition | Neuro2A IGF-stimulated pAkt S473 HTRF, 20 min; active compounds read low | activity change, % for hits at 50 µM | 360,000 compounds, 0.32% hits | AID 651550; in the data active means activity change below about -80%; inconclusive means mostly about -51% to -80%; further: on the % scale 0 is the no-effect control and ±100 the full control effect
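Neuro2A cells in DMEM with 0.5% FBS, overnight at 37 deg C, given compound at single 50 µM final, then IGF (6 nM final) for 20 min at 37 deg C. Lysed; phospho-Akt Ser473 by HTRF after 24 h, 665/615 ratio.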
aSyn yeast inh: inhibitors of alpha-synuclein toxicity in yeast. Yeast expressing alpha-synuclein, growth rescue, BacTiter-Glo, 24 h. 370,000 compounds, 0.14% hits. AID 652106. Potency, µM (top dose mostly 46.1 µM), without a hit: at the top dose growth rescue (activation), hits mostly activators; further: potency means the concentration at half of the fitted maximal effect; % of control where 0% means no effect; nearly all actives have a fitted effect of over 65% in size
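Galactose-induced alpha-syn yeast (OD600=0.02, raffinose-pregrown) + pinned cpd, 24 hr, 30 deg C; growth by BacTiter-Glo luminescence. Growth restoration scores as activation.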
TDP-43 yeast inh: rescues yeast growth from TDP-43 toxicity; TDP-43 expressing yeast growth rescue, BacTiter-Glo, 24 h; 410,000 compounds, 1.8% hits; Potency, µM (highest dose often 46.1 µM), without a hit: top-dose growth rescue (activation), most hits filed as activators; AID 652104; further: potency means the concentration at half of the fitted maximal effect; % of control where 0% means no effect; nearly all actives have a fitted effect of over 50% in size
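Yeast expressing TDP-43 (pregrown in raffinose, seeded at OD600=0.02 in galactose medium) exposed to compounds 24 hr at 30 deg C. Growth read by BacTiter-Glo luminescence; rescue of toxicity appears as increased signal.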
CCT chaperon mod: modulators of cytosolic chaperonin (CCT/TRiC) activity. activity change, % (test concentration not listed), hits read low. AID 651819. purified chaperonin ATPase assay, HTRF ADP detection, 30 min. 360,000 compounds, 0.3% hits; in the data active means activity change below about -30%; further: on the % scale 0 is the no-effect control and ±100 the full control effect
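Nucleotide hydrolysis assay: TRiC at 20–40 nM final (set by batch activity) with 10 uM ATP, 30 min at 37 °C, in presence of 76 uM compound. Detection by competitive ADP HTRF, 30 min ambient.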
Anesthetic bind: binds horse apoferritin like a general anesthetic; Potency, µM (top dose mostly 77.5 µM), for the others: at the top dose activity change, negative = displacement, most hits filed as inhibitors; 350,000 compounds, 0.074% hits; P02791; apoferritin/1-aminoanthracene competitive binding, fluorescence; further: potency means the concentration at half of the fitted maximal effect; on the % scale 0 is the no-effect control and ±100 the full control effect; nearly all actives have a fitted effect of over 20% in size
Target sequence (P02791 2-175 limits assumed): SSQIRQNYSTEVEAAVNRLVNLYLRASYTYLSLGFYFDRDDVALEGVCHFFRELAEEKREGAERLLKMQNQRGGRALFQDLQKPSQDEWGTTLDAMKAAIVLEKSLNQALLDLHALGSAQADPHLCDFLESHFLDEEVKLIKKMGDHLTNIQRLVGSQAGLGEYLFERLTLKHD
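Read-out: endpoint 1-AMA fluorescence, excitation 380 nm and emission 535 nm, after compounds sit 10 min at room temperature with 10 uM horse-spleen apoferritin in 50% saturated 1-AMA/PBS. Values come from four-parameter Hill fits.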
The depositor's hits bear a star; i = inactive; ? = inconclusive; / = not tested or not shown; [ ] = another dose, or the depositor's remark. The list is not random: actives were taken first. Their share in the collection is about 2.5%. Unless noted, the call rests on the fitted dose curve; in most records, active means well fitted curve in the direction sought with a large enough effect; inconclusive means small, poorly fitted or top-dose-only effect, or another doubt; inactive means no such curve, though single readings can be large; an effect the other way counts as inactive or inconclusive.

SMILES	Mito fusion yeast	Akt phos inh	aSyn yeast inh	TDP-43 yeast inh	CCT chaperon mod	Anesthetic bind
CC(C)NC(=O)N1CCN(S(=O)(=O)c2ccc3c(ccn3C)c2)CC1	/	/	1%	0%	/	-9%
CCC(Cn1nnc2ccccc2c1=O)NC(=O)Nc1cc(C)cc(C)c1 (centres undefined)	/	/	/	6%	/	?
CCOC(=O)CSC1=NC(=O)/C(=C/c2ccc(Br)cc2)S1	-19%	i	-31%	11µM*	-3	-9%
Cc1cc(C)cc(OCCn2nnc3ccccc32)c1	-2%	i	3%	22µM*	2	?
CC(=O)OC[C@@H]1CN(Cc2ccccc2)C[C@H](n2cnc3c(NC(C)C)ncnc32)O1	/	i	-3%	20%	-2	/
CCc1nc2ccc(C(=O)Nc3cc(-c4ccccc4)ccc3OC)cn2c1N(C)CCCc1ccccc1	/	i	-14%	20µM*	-1	/
Nc1nc2ccccc2n1/N=C/c1ccc([N+](=O)[O-])s1	11µM*	i	1%	26%	-1	-3%
CC(C)NC(=O)NS(=O)(=O)c1cnccc1NC1CC2CCC1C2 (centres undefined)	2%	-107%*	-1%	12%	-1	21%
O=C1c2ccccc2C2N1CCCN2C(=O)c1sc2ccccc2c1Cl (centres undefined)	/	i	12%	18µM*	0	/
COc1ccc(-c2noc(CSc3nnc(-c4ccc(Cl)cc4)n3C)n2)cc1OC	/	/	/	?	/	-19%
CCC(C)C(=O)Nc1nc(C)c(-c2csc(Nc3ccc(Cl)cc3)n2)s1 (centres undefined)	1%	i	4%	28%	1	-11%
O=C(Nc1ccc(Nc2ccccc2)cc1)c1c(Cl)cccc1Cl	/	i	-23%	11µM*	-1	/
Cc1cc(C)c2sc(NNC(=O)c3ccc(S(=O)(=O)N4CCc5ccccc5C4)cc3)nc2c1	-9%	i	5%	7.9µM*	-2	8%
O=C(c1cc(COc2ccc(F)cc2Cl)on1)N1CCN(C2CCCCC2)C(=O)C1	-17%	i	20%	20µM*	1	4%
O=C1c2ccccc2C(=O)C1c1ccc(O)cc1	-2%	i	1%	-11%[0.397 µM]	-4	-2%
O=C(c1ccco1)N(Cc1ccc([N+](=O)[O-])cc1)c1ccc(Cl)cc1	10%	i	10%	22µM*	-2	?
N/C(Cc1ccc(Cl)cc1Cl)=N\OC(=O)Cc1ccc(Cl)cc1	-19%	i	-61%	1.3µM*	-1	34%
Cc1ccc(SCCNC(=S)Nc2ccc(C)c(C)c2)cc1	-11%	i	-1%	5%	-1	62%
Cc1ccc(NC2=C(N3CCCCC3)C(=O)c3ccccc3C2=O)cc1	-12%	i	?	23%	-2	?
Cc1ccccc1N1CC(c2nc3ccccc3n2Cc2ccc(Br)cc2)CC1=O (centres undefined)	/	/	/	?	/	-5%
CO/S(=N\S(=O)(=O)c1ccc(Cl)cc1)c1ccc([N+](=O)[O-])cc1 (centres undefined)	?	/	-27%	/	/	/
Cc1cccc(Cn2cc(C(=O)Nc3ccc(S(N)(=O)=O)cc3)ccc2=O)c1	/	/	?	?	/	-7%
CC(=O)N1CCC(C(=O)Nc2ccccc2)(N(Cc2ccccc2)C(=O)c2cccnc2)CC1	-2%	-113%*	-2%	-12%	-1	-3%
COC(=O)CN1C(=O)CSc2ccc(S(=O)(=O)Nc3ccc(C)c(Cl)c3)cc21	/	/	/	4%	/	1%
CCN=c1scc(C)n1/N=C/c1cc(Br)c(O)c(Br)c1	25%	i	-18%	3.2µM*	1	-8%
SMILES	Mito fusion yeast	Akt phos inh	aSyn yeast inh	TDP-43 yeast inh	CCT chaperon mod	Anesthetic bind
Cn1c(O)c(N=NC(=O)c2ccccc2O)c2ccccc21	19%	i	4%	16µM*	-4	-20%
C=CCn1c2ccccc2c(=O)c2cc(C#Cc3ccccn3)ccc21	13%	i	-25%	20µM*	-1	/
COc1ccc(Cl)cc1-c1cc(C(=O)NCc2cccs2)[nH]n1	/	/	7%	11µM*	0	/
OCCCc1nc2ccccc2n1CCOc1ccccc1	3%	i	1%	-15%	-1	-8%
COC(=O)c1ccc(NC(=O)N2CCOCC2)cc1	3%	-121%*	-5%	-3%	-1	-8%
CC(C)(C)c1csc(NC(=O)Cc2cccs2)n1	-4%	i	-22%	?	-5	-21%
COc1ccc(OC)c2sc(N3CCN(C(=O)C(C)(C)C)CC3)nc12	/	/	/	22µM*	/	-8%
CCCCOc1ccc(C(=O)NCC(=O)NCC(=O)OCC)cc1	-4%	i	6%	?	2	-9%
CCOC(=O)n1c2ccccc2c(=O)n1CCO	/	i	3%	16%	-33*	/
Cc1ccc(C(=O)CSc2nc3cccnc3n2C)cc1	-2%	-106%*	0%	-10%	-1	-15%
Cn1c(NC(=O)c2ccc(F)cc2)nc2ccccc21	-3%	i	-6%	28µM*	-2	-4%
COc1ccc(NC(=O)Nc2sc3nc4n(c(=O)c3c2C)CCC(C)CC4)cc1OC (centres undefined)	/	/	/	11%	/	-6%
O=C(NCCc1csc(-c2ccc(F)cc2)n1)c1cccc(F)c1	/	/	/	16µM*	/	-16%
CCOC(=O)N/N=C/c1c(C)nn(-c2cccc(C(F)(F)F)c2)c1Cl	?	i	-23%	13µM*	-6	-11%
O=C(O)CSc1nc(-c2ccccc2)nc2c1oc1ccccc12	3%	i	-28%	-24%	0	-12%
O=C(O)c1cccc(-c2csc(C(O)c3cccc(Cl)c3)n2)c1 (centres undefined)	/	/	5%	?	1	/
Cn1c(-c2ccccc2)c(O)c(=O)c2ccccc21	/	/	/	/	/	26%[15.3 µM]
COc1ccc(-c2ccc3c(n2)CCCN3C[C@H](O)CN2CCCc3nc(C)c(C)cc32)cc1	/	/	/	/	/	-9%[15.3 µM]
O=C(c1ccccc1)n1nc(-c2ccccc2)nc1NCc1ccco1	1%	i	-7%	16%	-1	-15%
CCCCc1ccc(NC(=O)N[C@@H](C)C(=O)O)cc1	1%	i	-8%	1%	1	-9%
